Source: PubChem (National Center for Advancing Translational Sciences (NCATS))
LMNA splice mod: qHTS Assay for Modulators of Lamin A Splicing. HeLa LMNA splicing GFP/RFP minigene ratio, 48 h. Potency, µM (highest dose often 46.1 µM), hits mostly inhibitors. hit rate 0.01% among 200,000; active = well fitted inhibition curve with a large enough effect in the signal ratio, with a control signal flat, not every such curve was filed as active; inconclusive = small, poorly fitted or top-dose-only effect, or effect the other way, or a change in a side signal; the % refers to the signal ratio
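S3 HeLa stable clones carrying a lamin A-EGFP splicing minigene plus DsRed2 were seeded at 600 cells/well in Opti-MEM with 2% FBS, pin-dosed and incubated 48 h at 37°C. Acumen cytometry (488 nm) gave the GFP/RFP total-intensity ratio.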
ALDH1A1 inh: qHTS Assay for Inhibitors of Aldehyde Dehydrogenase 1 (ALDH1A1); Potency, µM (doses to about 75.3 µM), hits mostly inhibitors; Aldehyde dehydrogenase 1A1 (Homo sapiens), P00352; Purified ALDH1A1, NADH fluorescence, propionaldehyde substrate; hit rate 7.3% among 220,000; active = well fitted inhibition curve with a large enough effect, not every such curve was filed as active; inconclusive = small, poorly fitted or top-dose-only effect, or another doubt; inactive = no such curve, though single readings can be large or run the other way
Luc counter: Counterscreen for Luciferase (Kinase-Glo TM) Inhibition; Luciferin 4-monooxygenase (Photuris pensylvanica), Q27757; Kinase-Glo luciferase, ATP luminescence, 8 min; Potency, µM (highest dose often 38.3 µM), hits mostly inhibitors; hit rate 0.28% among 200,000; AID 1379, 2008; note: nearly all actives have a fitted effect of over 60% in size
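Compound is pinned into ATP-containing buffer (10 uM ATP, imidazole pH 7.2, 7 mM MgCl2). Kinase-Glo luciferase reagent is then added. Light output is recorded following an 8-min room-temperature incubation.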
HPGD block: qHTS Assay for Inhibitors of HPGD (15-Hydroxyprostaglandin Dehydrogenase). 15-hydroxyprostaglandin dehydrogenase [NAD(+)] (Homo sapiens), P15428. purified HPGD, NADH fluorescence kinetic, PGE2 substrate. Potency, µM, actives largely listed as inhibitors. hit rate 4.3% among 150,000. AID 894, 2007; active = well fitted inhibition curve with a large enough effect, not every such curve was filed as active; inconclusive = small, poorly fitted or top-dose-only effect, or another doubt; inactive = no such curve, though single readings can be large or run the other way
Target sequence (P15428 whole entry, looked up): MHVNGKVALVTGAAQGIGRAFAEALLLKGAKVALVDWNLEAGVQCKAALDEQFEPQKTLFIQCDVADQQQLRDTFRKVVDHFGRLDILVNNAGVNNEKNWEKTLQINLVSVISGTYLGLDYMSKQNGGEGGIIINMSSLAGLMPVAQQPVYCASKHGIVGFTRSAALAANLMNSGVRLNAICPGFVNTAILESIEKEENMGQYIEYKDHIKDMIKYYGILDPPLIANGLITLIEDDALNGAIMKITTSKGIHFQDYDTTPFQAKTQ
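NADH formation kinetics: reaction with 30 uM PGE2 and 1 mM NAD+ (final), 20 nM enzyme, Tris-HCl pH 8 with Tween 20, after 15 min compound preincubation at room temperature. Fluorescence change, last versus first of five reads.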
HTT ATP protect: qHTS Multiplex Assay to Identify Dual Action Probes in a Cell Model of Huntington: Cytoprotection (ATP); hit rate 0.14% among 230,000; PC12 HTT-Q103 induced, cytoprotection, ATP luminescence, 40 h; Potency, µM (top dose mostly 56.4 µM), actives largely listed as activators; note: nearly all actives have a fitted effect of over 45% in size
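PC12 cells stably carrying ecdysone-inducible Htt exon 1 (Q103)–GFP were induced with 100 nM tebufenozide (final) alongside library compounds in a dose series. Cytoprotection was scored as retained ATP by ATPlite luminescence.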
HttQ103 aggreg: qHTS Multiplex Assay to Identify Dual Action Probes in a Cell Model of Huntington: Aggregate Formation (GFP). AID 1688, 2009. hit rate 1.1% among 220,000. Potency, µM (doses to about 46.1 µM), usual class: inhibitors. PC12 HttQ103-GFP aggregates, Acumen cytometry, 40 h; note: nearly all actives have a fitted effect of over 60% in size
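Steps: seed 1500 PC12 HTTQ103-GFP cells/well; add tebufenozide, 100 nM final; add compound titration; add ATPLite reagent; quantify GFP aggregates by laser scanning cytometry.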
Numbers stand for hits; [ ] = remark or other dose. Rows were chosen to be rich in hits. Some 9% of all compounds tested hit in one or more screens of this group. Unless noted, calls come from the whole dose curve; as a rule, active = well fitted curve in the direction sought with a large enough effect; inconclusive = small, poorly fitted or top-dose-only effect, or another doubt; inactive = no such curve, though single readings can be large; an effect the other way counts as inactive or inconclusive.

`CC(C)(C)c1ccc(C(=O)CC(Sc2ccc(Cl)cc2)C(=O)O)cc1` (configuration not stated) gave LMNA splice mod inconclusive, ALDH1A1 inh 2.5µM, Luc counter inactive and HttQ103 aggreg inactive.
Screening CC1(C)S[C@@H]2[C@H](NC(=O)[C@@H](N)c3ccc(O)cc3)C(=O)N2[C@H]1C(=O)O returned LMNA splice mod inconclusive, ALDH1A1 inh inactive, Luc counter inactive, HPGD block inactive and HTT ATP protect inconclusive.
CC(C)(C)C1CCc2c(sc(NC(=O)CSc3ncn[nH]3)c2C#N)C1 (configuration not stated) was read as LMNA splice mod inconclusive, ALDH1A1 inh 8.9µM, Luc counter inactive, HPGD block 14µM, HTT ATP protect inactive[10 µM] and HttQ103 aggreg inconclusive.
For CC1(C)Cc2c(c(N3CCOCC3)nc3sc(C(N)=O)c(N)c23)CO1 the results were HTT ATP protect inactive[10 µM] and HttQ103 aggreg inactive[9.22 µM].
O/N=C/c1ccc2cccc(O)c2n1 was read as HTT ATP protect inactive[10 µM] and HttQ103 aggreg inactive[9.22 µM].
Screening c1cncc(Nc2nc(-c3cccs3)cs2)c1 returned LMNA splice mod inactive, ALDH1A1 inh 7.9µM, Luc counter inactive, HPGD block inconclusive, HTT ATP protect inactive and HttQ103 aggreg inactive.
For COC(=O)c1cccc(-n2c(C)cc(C=O)c2C)c1C the results were LMNA splice mod inactive, ALDH1A1 inh 0.63µM, Luc counter inactive, HPGD block inactive, HTT ATP protect inactive[10 µM] and HttQ103 aggreg inactive.
Screening O=C(O)/C(=C\c1cccc([N+](=O)[O-])c1)c1ccc(S(=O)(=O)N2CCCCC2)s1 returned ALDH1A1 inh 3.98µM, HTT ATP protect inactive[10 µM] and HttQ103 aggreg inactive[9.22 µM].
`CC1(C)Cc2c(sc3nnn(Cc4ccccc4)c(=O)c23)CO1` gave LMNA splice mod inconclusive, ALDH1A1 inh inconclusive, Luc counter inactive, HPGD block 32µM, HTT ATP protect inactive[10 µM] and HttQ103 aggreg inactive.
`O=C(CSc1nnc(Nc2ccccc2)s1)Nc1cccc(S(=O)(=O)N2CCCCC2)c1` gave LMNA splice mod inconclusive, ALDH1A1 inh inactive, Luc counter inactive, HPGD block inactive, HTT ATP protect inactive[10 µM] and HttQ103 aggreg inactive.
`Cc1cc(C(=O)Nc2ccc(OCc3ccccc3)cc2)c(C)o1` gave ALDH1A1 inh inconclusive, Luc counter 11µM, HTT ATP protect inactive and HttQ103 aggreg inactive.
Screening Cc1cccc(Cc2ccc(Cl)nn2)c1 returned LMNA splice mod inactive[9.22 µM], ALDH1A1 inh inactive, Luc counter inactive, HTT ATP protect inactive and HttQ103 aggreg inactive.
`COc1ccc(C2NC(=O)NC(O)(C(F)(F)F)C2C(=O)c2ccccc2)cc1OC` (configuration not stated) gave LMNA splice mod inactive, ALDH1A1 inh 31.6µM, Luc counter inactive, HPGD block inactive, HTT ATP protect inactive and HttQ103 aggreg inactive.
COc1ccc(C2N(c3ccc(OC)cc3)C(=O)C3CCCN32)cc1 (configuration not stated) was read as LMNA splice mod inactive, ALDH1A1 inh inconclusive, Luc counter inactive, HPGD block inactive, HTT ATP protect inactive and HttQ103 aggreg inactive.
For CCn1c(=N)n(CC(=O)C23CC4CC(CC(C4)C2)C3)c2ccccc21 the results were LMNA splice mod inconclusive, ALDH1A1 inh 22.4µM, Luc counter inactive, HPGD block inconclusive, HTT ATP protect inactive[0.074 µM] and HttQ103 aggreg inactive.
CN(C)Cc1c(-c2ccc(Cl)cc2)nc2ccccn12 was read as ALDH1A1 inh inactive, Luc counter inactive, HTT ATP protect inactive and HttQ103 aggreg 0.0316µM.
CCCCOc1ccc(C(=O)CCNC(C(=O)O)C(C)CC)cc1 (configuration not stated) was read as HTT ATP protect inactive[0.074 µM].
Screening c1ccc2c(c1)ncn2CCCCOc1ccc2c(c1)CCC2 returned LMNA splice mod inconclusive, ALDH1A1 inh 14.1µM, Luc counter inactive, HPGD block inconclusive, HTT ATP protect inactive and HttQ103 aggreg inactive[9.22 µM].
`CCOC(=O)C1CCN(S(=O)(=O)c2ccc(OC)c(Cl)c2Cl)CC1` gave LMNA splice mod inactive, ALDH1A1 inh 6.3µM, Luc counter inactive, HPGD block inactive, HTT ATP protect inactive and HttQ103 aggreg inactive.
`COc1ccc(NC(=S)N(CCCN2CCN(C)CC2)Cc2cccs2)cc1` gave LMNA splice mod inactive, ALDH1A1 inh inconclusive, Luc counter inactive, HPGD block inactive, HTT ATP protect inactive[10 µM] and HttQ103 aggreg inactive.
Screening CCNc1ccc(S(=O)(=O)N(C)C)cc1NCC(=O)Nc1ccc(Br)cc1F returned LMNA splice mod inconclusive, ALDH1A1 inh inactive, Luc counter inactive, HPGD block inactive, HTT ATP protect inactive[10 µM] and HttQ103 aggreg inactive.
CC1(C(=O)O)COC(c2ccc([N+](=O)[O-])cc2)OC1 (configuration not stated) was read as LMNA splice mod inactive, ALDH1A1 inh inactive, Luc counter inactive, HPGD block inactive, HTT ATP protect inactive and HttQ103 aggreg inactive.
`O=C(c1ccccc1)N1CCCc2ccccc21` gave LMNA splice mod inactive, ALDH1A1 inh inactive, Luc counter inactive, HPGD block inactive, HTT ATP protect inactive[10 µM] and HttQ103 aggreg inactive.
Screening COc1ccc(CN(C(=O)CNC(=O)c2ccco2)C(C(=O)NC2CCCC2)c2ccco2)cc1 (configuration not stated) returned LMNA splice mod inactive, ALDH1A1 inh 0.4µM, Luc counter inactive, HPGD block inactive, HTT ATP protect inactive and HttQ103 aggreg inactive.
Cc1ccc(C)c(-n2nnnc2SCC(=O)Nc2c(C)n(C)n(-c3ccccc3)c2=O)c1 was read as LMNA splice mod inactive, ALDH1A1 inh inactive, Luc counter inactive, HPGD block inactive, HTT ATP protect inactive and HttQ103 aggreg inactive.
For Cc1nonc1C1CCCN1Cc1cn[nH]c1-c1ccc2c(c1)OCO2 (configuration not stated) the results were ALDH1A1 inh 15.8µM, HTT ATP protect inactive and HttQ103 aggreg inconclusive.
For NCCC(=O)NCCc1cnc[nH]1 the results were LMNA splice mod inconclusive, ALDH1A1 inh inactive, Luc counter inactive, HPGD block inactive and HTT ATP protect inactive.
